A word on the AC50: it is the concentration at which the activity in the assay is half-maximal.

This note sets out measurements from PubChem BioAssay (EPA / NIEHS).

Structures are written as SMILES. Inconclusive results are not listed. The source made the active and inactive calls. How the source made its calls: active means hit-call score of the fitted dose curve at least 0.9, where 1 is the maximum; inconclusive means response in the unintended direction; inactive means score below 0.9.

Nucleoli Translocation, AR (gene 367), sequence (P10275 whole entry, looked up, the tested form may be a part): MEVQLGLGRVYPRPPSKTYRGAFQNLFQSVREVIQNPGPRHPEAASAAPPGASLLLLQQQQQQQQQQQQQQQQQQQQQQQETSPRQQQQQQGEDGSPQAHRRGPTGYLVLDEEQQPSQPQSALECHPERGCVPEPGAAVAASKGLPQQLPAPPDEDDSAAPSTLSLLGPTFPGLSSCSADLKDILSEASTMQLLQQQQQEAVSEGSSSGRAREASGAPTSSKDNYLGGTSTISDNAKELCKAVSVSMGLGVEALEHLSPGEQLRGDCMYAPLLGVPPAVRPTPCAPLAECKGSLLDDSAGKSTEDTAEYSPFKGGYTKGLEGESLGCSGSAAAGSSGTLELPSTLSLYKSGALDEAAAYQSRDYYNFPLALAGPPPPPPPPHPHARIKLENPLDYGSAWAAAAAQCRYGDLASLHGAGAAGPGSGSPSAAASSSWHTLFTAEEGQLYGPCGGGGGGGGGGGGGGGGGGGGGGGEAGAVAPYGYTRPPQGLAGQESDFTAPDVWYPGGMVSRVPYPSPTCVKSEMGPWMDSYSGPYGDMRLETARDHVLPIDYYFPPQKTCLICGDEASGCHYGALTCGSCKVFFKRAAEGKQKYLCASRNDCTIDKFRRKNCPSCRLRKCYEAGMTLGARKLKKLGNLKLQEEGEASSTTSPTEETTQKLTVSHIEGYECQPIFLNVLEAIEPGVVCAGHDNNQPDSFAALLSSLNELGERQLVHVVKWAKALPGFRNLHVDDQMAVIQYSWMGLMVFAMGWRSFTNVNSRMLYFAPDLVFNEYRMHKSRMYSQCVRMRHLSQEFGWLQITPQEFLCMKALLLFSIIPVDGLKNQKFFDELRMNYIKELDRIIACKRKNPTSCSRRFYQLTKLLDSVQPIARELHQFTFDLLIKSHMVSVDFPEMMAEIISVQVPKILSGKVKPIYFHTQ

The test deals with Nucleoli Translocation, AR (gene 367) (UniProt P10275). Briefly: UPITT_HCI_U2OS_AR_TIF2_Nucleoli_Antagonist: University of Pittsburgh U2OS Androgen Receptor-Transcriptional Intermediary Factor 2 (AR-TIF2) Antagonism High Content Imaging Assay for Nucleoli Translocation (AID 2283997). The text has this:
UPITT_AR_TIF2_PPIB is a cell-based, high-content imaging assay that uses U2OS, a human osteosarcoma cell line, expressing a human androgen receptor fused to red fluorescent protein and the coactivator TIF2 fused to green fluorescent protein. UPITT_HCI_U2OS_AR_TIF2_Nucleoli_Antagonist is one of four assay components measured from the UPITT_AR_TIF2_PPIB assay. It is designed to make measurements of red fluorescence localized in the nucleolar region of the cell nucleus as detected with high-content fluorescent imaging.Data from the assay component UPITT_HCI_U2OS_AR_TIF2_Nucleoli_Antagonist was analyzed into 1 assay endpoint. This assay endpoint, UPITT_HCI_U2OS_AR_TIF2_Nucleoli_Antagonist, was analyzed in the positive analysis fitting direction relative to DHT as the baseline of activity. Using a type of binding reporter, measures of receptor for loss-of-signal activity can be used to understand the binding at the pathway-level as it relates to the gene AR.
Daughter plates containing 2 uL of 10 mM compounds in DMSO were prepared and replicated from the 384-well Library of Pharmacologically Active Compounds (LOPAC) master plates using the Bravo outfitted with a 384-well transfer head. Aluminum adhesive plate seals were applied with an Abgene Seal-IT 100 (Rochester, NY) plate sealer, and the plates were stored at -20 C in a Matrical MatriMinistore (Spokane, WA) automated compound storage and retrieval system. For screening, LOPAC daughter plates were withdrawn from -20C storage, thawed to ambient temperature, centrifuged 1-2 min at 50 g, and the plate seals were removed before the transfer of 98 uL of serum-free tissue culture medium (SFM) into wells using the BioTek Microflo liquid handler (BioTek, Winooski, VT) to generate a 200 uM intermediate stock concentration of library compounds (2.0% DMSO). The diluted compounds were mixed by repeated aspiration and dispensation using a 384-well P30 dispensing head on the Evolution P3 (EP3) liquid handling platform (PerkinElmer, Waltham, MA) and then 5 uL of diluted compounds was transferred to the wells of assay plates. In the LOPAC screen, compounds were individually tested at a final concentration of 20 uM (0.2% DMSO). After the diluted compounds had been transferred from the daughter plates to the primary HCS assay plates, aluminum adhesive plate seals were applied and the diluted daughter plates were stored frozen at -20C. To confirm active compounds identified in the primary screen, we withdrew the LOPAC daughter plates containing the 200 uM intermediate concentration of library compounds (2.0% DMSO) from -20C storage, thawed them to ambient temperature, centrifuged them for 1-2 min at 50 g, and removed the plate seals. A work list was generated to direct the Multiprobe Janus liquid handling platform (PerkinElmer) to cherry pick 75 uL from the wells of the diluted daughter plates that were flagged active in the primary screen and to reformat these into a 384-well plate hit confirmation daughter plate. Five microliters of primary HCS active compounds was then transferred into triplicate wells of assay plates using a 384-well P30 dispensing head on the Evolution P3 (EP3) liquid handling platform (PerkinElmer). […] Daughter plates containing 2 uL of the serially diluted compounds in DMSO were prepared and replicated from the 384-well serial dilution master plates using the Bravo outfitted with a 384-well transfer head. Aluminum adhesive plate seals were applied and plates were stored at -20C. […] The ImageXpress Ultra (IXU) platform (Molecular Devices LLC, Sunnyvale, CA) and The ImageXpress Micro (IXM) platform were used for imaging.
As to `O=C(O)C1(C(=O)Nc2ccc(Cl)cc2Cl)CC1`, the result was inactive. On the same count and under the same terms, under `CCSC(=O)N(CC(C)C)CC(C)C` stands “inactive”; under `O=C(c1ccccc1)C1CCCCC1`, “inactive”. Still for that read-out and setting: under `CCCOC(=O)c1ccc(C(=O)OCCC)nc1` stands “inactive”. Turning to `Cc1nn(C)c(Oc2ccccc2)c1C=NOCc1ccc(C(=O)OC(C)(C)C)cc1`, the compound was called inactive. With `CC1(C)C(C=C(Cl)Cl)C1C(=O)OCc1cccc(Oc2ccccc2)c1` (stereo not drawn), the outcome was inactive.

`CC(=O)S[C@@H]1CC2=CC(=O)CC[C@]2(C)[C@H]2CC[C@@]3(C)[C@@H](CC[C@@]34CCC(=O)O4)[C@H]12`: the compound was classed as inactive.

For `c1ccc2[nH]c(-c3cscn3)nc2c1`, the compound was called inactive. With `COC(=O)CSc1cc(N=c2sc(=O)n3n2CCCC3)c(F)cc1Cl`, the compound was called inactive. As to `O=C(c1ccc(O)cc1O)c1ccc(O)cc1O`, the AC50 was 10.1 µM (active). On the same count and under the same terms, next, `CSC(=O)c1cccc2nnsc12`: 50 µM (active); `CC(C)(c1ccc(O)cc1)c1ccc(O)cc1`: 12.9 µM (active). `CN(C)C(=O)Nc1ccc(Cl)c(Cl)c1`: the compound was classed as inactive. With `CCOC(=O)C(C)Oc1ccc(Oc2nc3ccc(Cl)cc3o2)cc1` (stereo not drawn), the compound was classed as inactive. Consider `N#CSCSc1nc2ccccc2s1`, for which the AC50 is 9.92 µM (active). Take `CCCCOCCOCCOCc1cc2c(cc1CCC)OCO2`: the outcome was inactive. For `CCCN(CCC)C(=O)SCC`, the call was inactive. The same measure, in the same setting: under `C[C@]12CC[C@@H]3c4ccc(O)cc4C[C@@H](CCCCCCCCCS(=O)CCCC(F)(F)C(F)(F)F)[C@H]3[C@@H]1CC[C@@H]2O` (stereo partly drawn) stands “inactive”.
